Screen size: about 94,000 compounds; about 680 (0.72%) were called active. The full list was thinned out, with actives kept by preference. Unmarked numbers belong to inactive results. No stated cut-off is given here; in the data, active means z-score above about 3.2; inactive means the rest.

The target of this experiment is M-phase inducer phosphatase 2 (Homo sapiens) + Cyclin-dependent kinase 2 (Homo sapiens) + Cyclin-A2 (Homo sapiens) (UniProt P30305+P24941+P20248). Kind of experiment: primary biochemical HTRF screen for blockers of M-phase inducer phosphatase 2 binding to CDK2/cyclin A (AID 1259370). To be noted: HTRF CDC25B-CDK2/CyclinA binding, anti-His/anti-Flag; hits give high values. In general terms: In TR-FRET formats the signal depends on donor and acceptor labels being close together.
With `CCOc1ccc(N2CSC3=C(C#N)C(c4ccc(SC)cc4)CC(=O)N3C2)cc1` (stereo not given), the z-score was 6.74 (active). Next, `COc1ccc(S(=O)(=O)N(C(=O)c2ccncc2)c2ccc3oc(=O)sc3c2)cc1OC`: -3.46; `Cn1c(=O)n(CCc2ccccc2)c(=O)c2c3c(sc21)COC(C)(C)C3`: -1.21; `COC(=O)c1sc(=S)n(-c2ccc(Cl)cc2)c1C`: -0.46. Regarding `CC(C)CNc1cc(N2CCN(C)CC2)c2noc3c2c1C(=O)c1ccccc1-3`, the z-score is -2.89. In the case of `O=C(OCC1CCCO1)c1c(-c2ccccc2)c(-c2ccccc2)n[nH]c1=O` (stereo not given), the z-score is -1.18. Next, `CCC(C)N(CCNC(=O)Nc1cn(C)c(=O)c2ccccc12)Cc1ccco1` (stereo not given): 12.3 (active); `CCSc1nc2c(c(=O)[nH]1)C(c1ccc(OC)c(Br)c1)CC(=O)N2` (stereo not given): -0.2. Next, `COc1ccc(C(=O)CC2(O)C(=O)N(C(C)C)c3ccccc32)c(OC)c1` (stereo not given): -1. The figure for `O=c1c(S(=O)(=O)c2ccc(Cl)cc2)c[nH]c2ccc(F)cc12` is 0.19; for `CC12CC3(C)CC(C)(C1)CC(C(=O)NC(C)(C)CO)(C2)C3` it is -1.12.

Consider `CCOCCOC(=O)C1=C(C)NC2=C(C(=O)CCC2)C1c1ccc(OC(C)=O)cc1` (stereo not given), for which the z-score is -0.12. Take `C=CCN1C(=O)/C(=C/c2ccc(OC(=O)C34CC5CC(CC(C5)C3)C4)c(OC)c2)SC1=S`: the z-score is -2.28. For the compound `CCN1CCCC1CNC(=O)c1sc2nc(C)cc(C)c2c1-n1cccc1` (stereo not given), the z-score was -0.15. Consider `CC1=C(C(=O)OCC2CCCO2)C(c2cccc(Cl)c2)C2=C(CC(c3cccs3)CC2=O)N1` (stereo not given), for which the z-score was -0.95. Next, `CC(C)(C)c1cn2c3ccccc3n(CCN3CCOCC3)c2n1`: 0.1; `O=C(C1CCN(S(=O)(=O)c2cccs2)CC1)N1CCN(c2ccccc2Cl)CC1`: -0.01. As for `Cc1ccc(NC(=O)CSc2nc(N)c3c4c(sc3n2)COC(C(C)C)C4)cc1` (stereo not given), the z-score is -24.7.

Take `Cn1c(=O)c2c(c3ccccc31)OC(=O)CC2c1ccc(Br)cc1` (stereo not given): the z-score is -0.71. The figure for `CCC12CN3CC(CC)(CN(C1)C3c1cccc(N)c1)C2=O` (stereo not given) is -0.44; for `O=C(O)c1cccc(N2C(=O)c3ccc4c5c(ccc(c35)C2=O)CC4)c1` it is 8.86 (active); for `O=C(C(=O)N1CCc2ccccc2C1)c1c[nH]c2ccccc12` it is 10.4 (active). For the compound `CCOc1cc(-n2cnnn2)c(OCC)cc1N`, the z-score was 14.4 (active). Next, `COc1ccc(C(=O)Oc2ccc3c(c2)oc(=O)c2ccccc23)cc1`: -0.65; `CCCCCCn1c(C2CCCO2)nc2ccccc21` (stereo not given): -2.17; `Cc1ccc(-c2nnc(C3CCN(S(=O)(=O)c4c(C)cc(C)cc4C)CC3)o2)cc1`: 0.05. Regarding `CCOc1ccccc1Nc1nc2ccc(Cl)cc2n2nnnc12`, the z-score was -2.08.

As to `Cc1cc(=O)nc2c3ccccc3n(CC(=O)NC3CCC(C)CC3)n12` (stereo not given), the z-score is -1.08. As for `N#CC1=C(N)OC2=C(C(=O)CCC2)C1c1cccc(O)c1` (stereo not given), the z-score is -0.34.

In the case of `CCOC(=O)C1=C(C)NC2=C(C(=O)CC(c3cccs3)C2)C1c1cc(Br)ccc1F` (stereo not given), the z-score is -0.66. As to `CCOC(=O)N1CCN(CC(O)COc2ccc(OC(F)(F)F)cc2)CC1` (stereo not given), the z-score is 11.1 (active). The figure for `COc1ccc(C2=NS(=O)(=O)N(C)C(C(=O)N3CCN(C(=O)c4ccco4)CC3)=C2)cc1` is -0.02.

As for `CCOC(=O)Cc1nnc2c(Nc3cccc(Br)c3)nc3nonc3n12`, the z-score was -0.4. Next, `COCCCn1c(SC2CCOC2=O)nc2c(sc3ccccc32)c1=O` (stereo not given): -3.05; `O=C(CC1Oc2ccccc2NC1=O)NCc1ccco1` (stereo not given): -1.29; `COC(=O)c1ccc2snnc2c1`: -0.98.

Consider `CCCc1nc(C)cc(N2CCOCC2)n1`, for which the z-score is -1.62. Take `COc1cc(C2CC(=O)N3CN(c4ccc(Br)cc4)CSC3=C2C#N)ccc1O` (stereo not given): the z-score is 0.91. For the compound `Cc1ccc(CC2CC(=O)N(c3nc(C)cc(C)n3)C2=O)cc1` (stereo not given), the z-score is -0.93. For `CCCCc1c(O)nc(SCC(=O)NCc2ccco2)[nH]c1=O`, the z-score is 4.39 (active). The figure for `CCN(CC)c1nc2c(s1)C(=O)NCC(C)(C)C2` is -0.63; for `Cc1ccc(Cn2c(=O)c(C#N)cc3c(=O)n4ccccc4nc32)cc1` it is -2.86.

For `COC(=O)C1=C(C)NC2=C(C(=O)c3ccccc32)C1c1ccc(OC)cc1` (stereo not given), the z-score was 1.16. In the case of `COc1ccccc1N1C(=O)C2C(c3ccccc3C)OC3(C(=O)c4ccccc4C3=O)C2C1=O` (stereo not given), the z-score is 0.1. Turning to `CCC(C)NC(=O)C1=CC(c2cccs2)=NS(=O)(=O)N1C` (stereo not given), the z-score is -1.72. The figure for `N=C1C(c2nc3ccccc3[nH]2)=C(O)CN1c1ccc(Oc2ccccc2)cc1` is 1.4; for `Cc1cccc2c1Oc1nc(-c3ccccc3O)[nH]c(=O)c1C2` it is -0.22; for `O=C(O)c1ccc2nc(-c3ccccc3)[nH]c2c1` it is -1.66. Next, `Cc1cc(C)n(CCc2nc3c4ccccc4nc(SCC(=O)NCc4ccco4)n3n2)n1`: -1.06; `CN1C(=O)c2ccccc2C(C(=O)Nc2ccc3c(c2)OCO3)C1c1cn(C)c2ccccc12` (stereo not given): -2.4; `Cc1[nH]c2ccccc2c1C1(O)C(=O)N(Cc2cccs2)c2ccc(Br)cc21` (stereo not given): 1.66. The figure for `O=C(Nc1ccc(F)cc1)N1CCC(n2c(=O)[nH]c3ccccc32)CC1` is -3.87; for `CCOC(=O)c1sc2nc3c(c(-c4ccco4)c2c1N)CCC3` it is -2.78. `Cc1nc2ncnn2c(Sc2ccc(N)cc2)c1C`: the z-score was 3.58.

`CC(C)n1c(=O)c2c3c(sc2n(Cc2ccccc2)c1=O)COC(C)(C)C3`: the z-score is -1.8.

For `COc1ccc(-c2csc(-c3cc4c([nH]c3=O)CC(c3ccc(OC)c(OC)c3)CC4=O)n2)cc1` (stereo not given), the z-score is -1.19. The figure for `COc1ccc(S(=O)(=O)NC(C)c2nc(-c3ccc(C)cc3)no2)cc1` (stereo not given) is -1.34; for `Cc1ccc(S(=O)(=O)c2nc(S(C)(=O)=O)sc2N2CCN(CCO)CC2)cc1` it is -2; for `O=C(O)C1C2CCC(O2)C1C(=O)N1CCN(c2ccccc2)CC1` (stereo not given) it is -0.45. For the compound `CCOC(=O)c1cn(-c2cccc(F)c2)nn1`, the z-score was -1.61.

As to `COc1ccc(N2C(=O)CSC2c2cc(Br)ccc2OC)cc1` (stereo not given), the z-score was -0.41. In the case of `CCCCN(Cc1ccco1)C(=O)Cn1ncc2c1-c1cc(C)ccc1OC2`, the z-score was -2.75.

Take `CCCCn1c2ccccc2c2nc3ccccc3nc21`: the z-score was 19.8 (active). The figure for `CCCCn1c(CCNC(=O)C(C)(C)C)nc2ccccc21` is 0.64.

`C=CCN(c1ccccc1)S(=O)(=O)c1cc(Br)cc2c1N(C(C)=O)C(C)C2` (stereo not given): the z-score is 0.27. The figure for `COC(=O)c1ccc(N2CSC3=C(C#N)C(c4ccc(Cl)cc4)CC(=O)N3C2)cc1` (stereo not given) is 7.06 (active); for `COc1ccc(C(=O)Oc2ccc3c(C)cc(=O)oc3c2C(C)=O)cc1OC` it is 4.76; for `O=C(c1cccnc1)N(c1cc2sc(=O)oc2c2ccccc12)S(=O)(=O)c1ccccc1` it is 12.3 (active).

For `Cc1cccc(N2CSC3=C(C#N)C(c4ccccc4C)CC(=O)N3C2)c1` (stereo not given), the z-score is 3.61 (active). Next, `CC1=C(C(N)=O)C(c2cccc(O)c2)n2nc(SCc3ccccc3F)nc2N1` (stereo not given): -0.38. The figure for `COc1cccc([C@@H]2Nc3ccc(S(=O)(=O)Nc4ccccc4)cc3[C@@H]3C=CC[C@@H]32)c1` is -1.16; for `CCCc1cc(-c2n[nH]c(C)c2-c2ccc3c(c2)OCCO3)c(O)cc1O` it is 1.36; for `CCOC(=O)C1=C(C)NC2=C(C(=O)c3ccccc32)C1c1cccc(F)c1` (stereo not given) it is -1.68.

On to `CCC1(C)Cc2ccccc2-c2[nH]c(=O)n(-c3ccccc3)c(=O)c21` (stereo not given), for which the z-score is -2.42. Take `Clc1ccc(C=NCc2cccnc2)c(Cl)c1`: the z-score was 0.36. `Clc1ccc(N2CCCC2)nn1`: the z-score is 0.42.

Take `CN(Cc1ccccc1)c1oc(-c2ccc(COc3ccccc3)o2)nc1C#N`: the z-score was 1.1.

Turning to `Cc1nc2sccn2c(=O)c1S(=O)(=O)N1CCOCC1`, the z-score is -0.79. Consider `CC1=Nc2ccccc2-c2nnc(SCc3ccccc3F)nc2O1`, for which the z-score was -1.63. Next, `Cn1c(=O)c2c(-c3cccc(Br)c3)n(C(CO)(CO)CO)cc2n(C)c1=O`: 0.09; `Cc1ccccc1-c1noc(CSc2nnc(-c3ccncc3)n2-c2ccccc2)n1`: -0.18; `CCOc1ccc(C2CC(=O)Nc3nc(SC)[nH]c(=O)c32)cc1OC` (stereo not given): -2.13. Next, `CC(C)Cc1c(O)nc(SCC(=O)NCc2ccco2)[nH]c1=O`: 0.23; `COc1ccc(-c2ccc(Cc3nc(-c4ccc(OC)cc4)no3)cc2)cc1`: -3.73; `C=CCOc1ccc(C2C3=C(CCCC3=O)NC3=C2C(=O)CCC3)cc1`: 15.9 (active). Consider `C=CCOc1cccc(C2c3c(oc4ccc(Cl)cc4c3=O)C(=O)N2CCCN2CCOCC2)c1` (stereo not given), for which the z-score is -1.86. In the case of `Cc1nc2cc(NCc3ccccn3)ccc2n1C`, the z-score was 14.6 (active).

For the compound `COc1ccc(-c2csc(-c3cc4c([nH]c3=O)CC(c3ccco3)CC4=O)n2)cc1F` (stereo not given), the z-score is 12.9 (active). Next, `O=C(c1cccnc1)N(c1ccc2oc(=O)sc2c1)S(=O)(=O)c1ccccc1`: -1.85; `COc1cccc(CNCc2ccc3c(c2)OCO3)c1`: 2.98; `O=C(COc1ccc(Cl)cc1)Oc1ccc2ccccc2c1`: -1.03. The figure for `N#Cc1c(-c2ccco2)cc(-c2ccc(Br)cc2)nc1N` is -0.1; for `COCCOC(=O)C1=C(C)NC2=C(C(=O)C(C(=O)OC)C(C)C2)C1c1cccc(Br)c1` (stereo not given) it is -0.35; for `O=C(O)C1CCCN(c2cnccn2)C1` (stereo not given) it is 0.23. The figure for `CC1CCN(c2cc(NCC(=O)O)c3c4c(onc24)-c2ccccc2C3=O)CC1` is 13.8 (active).

The record behind these values is PubChem BioAssay AID1259370 (Center for Chemical Genomics, University of Michigan, 2018).
